Reference: PubChem BioAssay (NCI)
About 79,000 compounds went through this panel and 15% of them were active in at least one assay; those are over-represented in the sample as a whole. Values without a mark were called inactive. The source made the active and inactive calls. Cut-off read from the data, not from the text of the source: active = growth inhibition above about 70%; inactive = the rest.

Experiments:
[1] = NCI Yeast Anticancer Drug Screen. Data for the rad50 strain (AID 155);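 note: 0% = growth of vehicle-only cultures of the same strain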; settings: S. cerevisiae rad50 strain growth inhibition; at 50.0 µM; hits give high values
Outline: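 A DNA repair-deficient yeast mutant serves as the test organism; compound-induced growth inhibition is calculated against vehicle-treated cells.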

[2] = NCI Yeast Anticancer Drug Screen. Data for the mec2-1 strain (AID 157); settings: S. cerevisiae mec2-1 strain, at 50.0 µM, hits give high values
Outline: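 Growth inhibition is read against vehicle-treated controls after compound exposure of the mec2-1 yeast strain, which is defective in DNA damage repair or cell cycle control.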

[3] = NCI Yeast Anticancer Drug Screen. Data for the sgs1 mgt1 strain (AID 161);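 note: 0% = growth of cultures given vehicle only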; settings: S. cerevisiae sgs1 mgt1 strain, at 50.0 µM, hits give high values
Outline: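 Growth of a repair-deficient yeast mutant was monitored after compound treatment and expressed as inhibition relative to vehicle-treated cultures.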

[4] = NCI Yeast Anticancer Drug Screen. Data for the cln2 rad14 strain (AID 165);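 note: 0% = growth equal to vehicle treated cultures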; settings: S. cerevisiae cln2 rad14 strain, at 50.0 µM, hits give high values
Outline: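 Growth inhibition, relative to vehicle-treated controls, is the read-out. The test organism is a yeast strain with defined genetic alterations, cln2 rad14.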

[5] = NCI Yeast Anticancer Drug Screen. Data for the bub3 strain (AID 167); settings: S. cerevisiae bub3 mutant strain, at 50.0 µM, hits give high values
Outline: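 Inhibition values come from growth of compound-treated mutant yeast normalised to vehicle-treated controls.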

[6] = NCI Yeast Anticancer Drug Screen. Data for the mlh1 rad18 strain (AID 175); settings: S. cerevisiae mlh1 rad18 strain growth inhibition; at 50.0 µM; hits give high values
Outline: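 Cells of a genetically altered yeast strain, deficient in DNA damage repair, were treated with compound. Their growth was then compared with that of vehicle-treated cultures to give inhibition.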

## CCCCOC(=O)c1cc(/C=C\c2ccccc2)on1
[1]
  growth inhibition: -12.9%
[2]
  growth inhibition: -2.45%
[3]
  growth inhibition: 3.1%
[4]
  growth inhibition: -69.6%
[5]
  growth inhibition: 30.6%
[6]
  growth inhibition: 9.25%

## O=C(Nc1ccc(CCO)cc1)Nc1ccc(Cl)cc1[N+](=O)[O-]
[1]
  growth inhibition: -6.35%
[2]
  growth inhibition: 34.9%
[3]
  growth inhibition: 25.8%
[4]
  growth inhibition: -18.7%
[5]
  growth inhibition: 21.6%
[6]
  growth inhibition: 17.6%

## COC1=C(OC)C(=O)C(C(=O)CCCCC(=O)O)=C(C)C1=O
[1]
  growth inhibition: 4.8%
[2]
  growth inhibition: 0.5%
[3]
  growth inhibition: 8.5%
[4]
  growth inhibition: -35.4%
[5]
  growth inhibition: 2.9%
[6]
  growth inhibition: 13.9%

## COc1cc(Br)c(CC2c3cc(OC)c(OC)cc3CCN2C)cc1OC (stereo not given)
[1]
  growth inhibition: -17%
[2]
  growth inhibition: -25.4%
[3]
  growth inhibition: -9.75%
[4]
  growth inhibition: 3.2%
[5]
  growth inhibition: -7.95%
[6]
  growth inhibition: -13.4%

## O=[N+]([O-])/C(C(Cl)=C(Cl)Cl)=C(\SCc1ccccc1)N1CCCCC1
[1]
  growth inhibition: -25.6%
[2]
  growth inhibition: -8.1%
[3]
  growth inhibition: 6.75%
[4]
  growth inhibition: 19.4%
[5]
  growth inhibition: 31.7%
[6]
  growth inhibition: 14.6%

## COC(C)CCOC(=O)c1cccc(C)c1 (stereo not given)
[1]
  growth inhibition: 9%
[2]
  growth inhibition: -6.8%
[3]
  growth inhibition: 3.8%
[4]
  growth inhibition: -24%
[5]
  growth inhibition: 24.8%
[6]
  growth inhibition: 1.9%

## Oc1ccccc1/C=N/n1cnnc1
[1]
  growth inhibition: 8.55%
[2]
  growth inhibition: 12.2%
[3]
  growth inhibition: -3.5%
[4]
  growth inhibition: -4.85%
[5]
  growth inhibition: -10.3%
[6]
  growth inhibition: -19.2%

## N#CC1=C(Nc2ccccc2)SC(c2cccs2)NC1=O (stereo not given)
[1]
  growth inhibition: 12.4%
[2]
  growth inhibition: 4.7%
[3]
  growth inhibition: 20.6%
[4]
  growth inhibition: 16.5%
[5]
  growth inhibition: 11.9%
[6]
  growth inhibition: 23.2%

## CN(NC(=O)CCCl)C1=NCCCCN1
[1]
  growth inhibition: -6.6%
[2]
  growth inhibition: -17.9%
[3]
  growth inhibition: -4.95%
[4]
  growth inhibition: 43.5%
[5]
  growth inhibition: -0.5%
[6]
  growth inhibition: 19.4%

## O=c1[nH]c2cc(Cl)ccc2nc1/C=C(\O)c1ccccc1O
[1]
  growth inhibition: 3.35%
[2]
  growth inhibition: -13.3%
[3]
  growth inhibition: -11.2%
[4]
  growth inhibition: -8.4%
[5]
  growth inhibition: -28.3%
[6]
  growth inhibition: -0.8%

## C/C=C(/C)C(=O)OC12CC(C)C3(O)C(C=C(CO)C[C@]4(O)C(=O)C(C)=CC34)C1C2(C)C (stereo not given in full)
[1]
  growth inhibition: 16.2%
[2]
  growth inhibition: 1.3%
[3]
  growth inhibition: -12.6%
[4]
  growth inhibition: -0.45%
[5]
  growth inhibition: 7.5%
[6]
  growth inhibition: 1.35%

## O=C(CCl)Nc1ccc(SSc2ccc(NC(=O)CCl)cc2)cc1
[1]
  growth inhibition: 33.8%
[2]
  growth inhibition: 13%
[3]
  growth inhibition: 47.1%
[4]
  growth inhibition: 43.2%
[5]
  growth inhibition: 10.1%
[6]
  growth inhibition: 12.9%

## CCCCCNc1ccnc(=O)[nH]1
[1]
  growth inhibition: 11.8%
[2]
  growth inhibition: 6.8%
[3]
  growth inhibition: 2%
[4]
  growth inhibition: -39.5%
[5]
  growth inhibition: -12.9%
[6]
  growth inhibition: -12.7%

## C[N+](C)(C)CCOC(=O)c1ccccc1CCl
[1]
  growth inhibition: 19.8%
[2]
  growth inhibition: 8.35%
[3]
  growth inhibition: 31.6%
[4]
  growth inhibition: 50.1%
[5]
  growth inhibition: 97.3% (active)
[6]
  growth inhibition: -17.1%

## COC(=O)Nc1c2ccccc2c(NC(=O)OC)c2ccccc12
[1]
  growth inhibition: -7.15%
[2]
  growth inhibition: 13%
[3]
  growth inhibition: 19.7%
[4]
  growth inhibition: -88.8%
[5]
  growth inhibition: 23.1%
[6]
  growth inhibition: 0.75%

## CCN/C(C)=C\C(=O)OCC
[1]
  growth inhibition: -0.9%
[2]
  growth inhibition: 8.95%
[3]
  growth inhibition: -0.65%
[4]
  growth inhibition: -17.2%
[5]
  growth inhibition: -9.95%
[6]
  growth inhibition: 1.25%

## Nc1nc(C2CCCCC2)cs1
[1]
  growth inhibition: 54.2%
[2]
  growth inhibition: 29.8%
[3]
  growth inhibition: 31.1%
[4]
  growth inhibition: 16.1%
[5]
  growth inhibition: 14.9%
[6]
  growth inhibition: 20.4%

## COC(=O)C1(CC(=O)c2ccc(F)cc2)NC(=S)NC(=O)C1C#N (stereo not given)
[1]
  growth inhibition: 14.6%
[2]
  growth inhibition: 2%
[3]
  growth inhibition: -8.3%
[4]
  growth inhibition: -13.1%
[5]
  growth inhibition: -34%
[6]
  growth inhibition: -1.7%

## CCOC(=O)/C(=C\n1c(=O)[nH]c(=O)[nH]c1=S)C(=O)c1ccccc1
[1]
  growth inhibition: -22.8%
[2]
  growth inhibition: -17.4%
[3]
  growth inhibition: -9.25%
[4]
  growth inhibition: 7.35%
[5]
  growth inhibition: -17.9%
[6]
  growth inhibition: -13.2%

## O=c1oc2ccccc2c2c1cnn2-c1ccccc1
[1]
  growth inhibition: -12.7%
[2]
  growth inhibition: -4%
[3]
  growth inhibition: -7.85%
[4]
  growth inhibition: -5.9%
[5]
  growth inhibition: -21.7%
[6]
  growth inhibition: -4.45%
